Compounds with a hit are over-represented: about 21% of the library has one in this group of screens.
ELG1 repair inh – qHTS screen for small molecules that inhibit ELG1-dependent DNA repair in human embryonic kidney (HEK293T) cells expressing luciferase-tagged ELG1; HEK293T ELG1-luciferase reporter, luminescence, 16 h; DNA damage induced by 5-fluorouridine; Potency, µM (titrated, usually from 46.1 µM), without a hit: at the top dose activity change, negative = inhibition, hits mostly inhibitors; 2.3% of 330,000 active; AID 504467, 2011; note: potency is the fitted concentration of half-maximal effect; nearly all actives have a fitted effect of over 55% in size
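Reporter activity after DNA damage by 5-fluorouridine is monitored. Compound-treated cells incubate 16 hr at 37 °C, then ONE-Glo is added for 30 min before luminescence reading.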
RORg inh – qHTS for inhibitors of ROR gamma transcriptional activity. Nuclear receptor ROR-gamma (Mus musculus), P51450. Drosophila S2 Gal4-RORgamma UAS-luciferase reporter, 20 h. Potency, µM (top dose mostly 53.6 µM), for the others: at the top dose activity change, negative = inhibition, most hits filed as inhibitors. 5.4% of 310,000 active; note: potency is the fitted concentration of half-maximal effect; nearly all actives have a fitted effect of over 60% in size
Target sequence (P51450 whole entry, looked up, the tested form may be a part): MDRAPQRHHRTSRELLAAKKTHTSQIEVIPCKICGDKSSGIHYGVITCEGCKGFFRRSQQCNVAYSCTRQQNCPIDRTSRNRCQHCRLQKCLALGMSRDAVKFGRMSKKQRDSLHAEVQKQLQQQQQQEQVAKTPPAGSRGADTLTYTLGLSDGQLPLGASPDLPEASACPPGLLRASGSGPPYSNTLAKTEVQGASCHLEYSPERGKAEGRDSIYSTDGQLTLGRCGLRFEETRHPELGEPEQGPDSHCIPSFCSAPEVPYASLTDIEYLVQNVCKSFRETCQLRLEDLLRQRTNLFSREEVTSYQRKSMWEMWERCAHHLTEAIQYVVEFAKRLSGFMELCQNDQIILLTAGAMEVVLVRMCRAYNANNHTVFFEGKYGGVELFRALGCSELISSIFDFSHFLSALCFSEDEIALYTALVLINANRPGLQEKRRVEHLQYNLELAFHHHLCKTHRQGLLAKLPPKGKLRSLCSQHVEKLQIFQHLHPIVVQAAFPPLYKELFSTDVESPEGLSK
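Using a luciferase readout, inhibitors were identified by reduced reporter activity in Drosophila cells coexpressing a copper-inducible Gal4–ROR gamma fusion and UAS-driven Photinus luciferase, incubated 20 hr after 700 uM copper sulfate.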
VP16 counter – VP16 counterscreen qHTS for inhibitors of ROR gamma transcriptional activity | Drosophila S2 Gal4-VP16 UAS-luciferase, luminescence, 20 h | Potency, µM (doses to about 53.6 µM), for the others: top-dose activity, negative = inhibition, hits mostly inhibitors | 3.5% of 310,000 active | AID 2546, 2010;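 note: Gal4-VP16 expression switched on by copper sulfate through the metallothionein promoter; potency is the fitted concentration of half-maximal effect; nearly all actives have a fitted effect of over 50% in size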
IL1B secr inh – qHTS for Inhibitors of Inflammasome Signaling: IL-1-beta AlphaLISA Primary Screen; THP-1 LPS/ATP IL-1B secretion, AlphaLISA, 16 h; hits give low values; activity change, % at 57.5 µM; 4.7% of 360,000 active; AID 743279, 2014; in the data active = activity change below about -50%; inconclusive = mostly about -30% to -49%
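THP-1 cells pretreated 1 hr with compounds (up to 57.5 uM final), then stimulated with LPS (250 ng/mL final) plus ATP (1.25 mM final); secreted IL-1B measured by AlphaLISA after 16 hr, decreased signal indicating inhibition.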
TDP1 cell CPT – qHTS for Inhibitors of human tyrosyl-DNA phosphodiesterase 1 (TDP1): qHTS in cells in presence of CPT | AID 686979, 2013 | Potency, µM (doses to about 46.2 µM), for inactives: at the highest dose activity change, negative = growth inhibition, actives largely listed as inhibitors | 12% of 420,000 active | chicken DT40 Tdp1-/-;hTDP1 cells + 20 nM CPT, ATP luminescence, 48 h; note: potency is the fitted concentration of half-maximal effect; nearly all actives have a fitted effect of over 55% in size
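Cell growth measured by CellTiter-Glo luminescence after a minimum 48 h, 37 C compound exposure with 20 nM CPT in Tdp1-knockout DT40 cells stably expressing hTDP1, seeded 400/well; qHTS titration format.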
TDP1 cell noCPT – qHTS for Inhibitors of human tyrosyl-DNA phosphodiesterase 1 (TDP1): qHTS in cells in absence of CPT; DT40 Tdp1-/- hTDP1 cells, no CPT, ATP luminescence, 48 h; Potency, µM (doses to about 46.2 µM), for inactives: top-dose activity change, negative = growth inhibition, most hits filed as inhibitors; 15% of 420,000 active; note: potency is the fitted concentration of half-maximal effect; nearly all actives have a fitted effect of over 55% in size
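Seeded 400 DT40-hTDP1 cells/well (vehicle DMSO, no 20 nM CPT); pinned compounds; ≥48 hr at 37 °C; CellTiter-Glo luminescence as viability measure.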
* marks the source's active call; other numbers are inactive results; ? = inconclusive; nt = no result shown; [ ] = remark or other dose. Unless noted, calls come from the whole dose curve; as a rule, active = well fitted curve in the direction sought with a large enough effect; inconclusive = small, poorly fitted or top-dose-only effect, or another doubt; inactive = no such curve, though single readings can be large; an effect the other way counts as inactive or inconclusive. % is set by controls: 0 for no effect and ±100 for the full control effect.

SMILES	ELG1 repair inh	RORg inh	VP16 counter	IL1B secr inh	TDP1 cell CPT	TDP1 cell noCPT
CN(c1ccccc1)S(=O)(=O)c1ccc(Cl)c(C(=O)NCc2ccccc2CN2CCCC2)c1	-2.1%	nt	nt	?	?	23.1µM*
CCCCNC(=O)C1(C)CCC(=O)N1CCc1c[nH]c2ccccc12 (stereo unspecified)	nt	nt	nt	6.8	0.5%	-4.2%
O=C1c2ccccc2-c2nnc(-c3ccc(O)cc3)cc21	?	?	?	-23.5	?	?
CCOc1ccc2[nH]c(=O)c(C(c3nnnn3Cc3ccco3)N3CCC(C)CC3)cc2c1 (stereo unspecified)	?	25.3%	7.0%[0.365 µM]	-4.6	-78.7%	25.9µM*
CNC(=S)N/N=C/c1cn(CCOc2ccc(OC)cc2)c2ccccc12	?	2.24µM*	3.16µM*	-22.1	8.2µM*	7.31µM*
CCC(OC(=O)C(CC(C)C)NC(=O)c1ccccc1)C(=O)Nc1nnc(C)s1 (stereo unspecified)	-1.3%	nt	nt	17.3	?	5.8µM*
Cc1nnc(N2CCC(C(=O)N3CCCCC3)CC2)c2nn(-c3ccc(Cl)cc3)c(C)c12	?	-1.9%	-0.5%	-28.3	20.6µM*	?
CC1CCN(C(=O)CN2C(=O)NC(C)(c3ccc4ccccc4c3)C2=O)CC1 (stereo unspecified)	-16.3%	nt	nt	4.4	18.4µM*	16.4µM*
O=C(COc1ccc(Br)cc1Cl)NC1CCN(Cc2ccccc2)CC1	-16.2%	32.7%	-5.0%	-81.1*	?	?
COC(=O)C/C=C\[C@@H](C)[C@@H](/C=N\OC[C@@H](O)COCc1ccco1)OC	nt	12.0%[10 µM]	-6.8%[10 µM]	nt	nt	nt
Cc1cc(C)cc(NC(=O)CCc2c(C)nc3c4cccnc4nn3c2C)c1	nt	nt	nt	nt	-25.7%	18.4µM*
CC(=O)N1CCC2(CC1)CCN(c1ccccc1)CC2	nt	0.7%	-9.3%	nt	13.2%	-4.6%
Clc1ccccc1NN(Cc1ccccn1)c1ccccc1Cl	nt	nt	nt	50.3	?	23.1µM*
CC(C)(C)C1CCc2c(C(=O)N/N=C/c3cccs3)csc2C1 (stereo unspecified)	?	?	-22.5%	-1.4	14.1µM*	?
O=C(CC(=O)c1ccccn1)c1ccccc1	nt	nt	nt	59.8	20.6µM*	16.4µM*
Cc1cc(NS(C)(=O)=O)c(=O)n(Cc2cccc(C(F)(F)F)c2)c1	nt	nt	nt	-6.8	-19.3%	-19.1%
CC(=O)Nc1ccc(OCc2cccc([N+](=O)[O-])c2)cc1	?	?	?	0.0	16.4%	?
Cn1c(CNc2ccc(Cl)cc2)nc2ccccc21	?	?	?	10.3	16.4µM*	?
COc1ccc(OCCC(=O)Nc2ccccc2)cc1	17.5%	-0.7%	-20.0%	10.0	2.4%	-2.7%
Cc1cccc(NC(=O)Nc2ccccn2)c1C	?	22.0%	?	24.6	-23.3%	7.7%
COc1ccc(CC(=O)NCC2CCCN(Cc3ccc(SC)cc3)C2)cc1 (stereo unspecified)	-14.7%	?	-2.0%	-0.4	1.3%	-29.7%
Cc1nc(NC(=O)c2ccccc2)sc1-c1csc(Nc2ccc(F)cc2)n1	?	24.3%	?	nt	nt	nt
Clc1ccc(-c2c[n+](Cc3ccc(Cl)cc3Cl)c3n2CCCCC3)cc1	?	-40.0%	11.2µM*	-81.5*	1.16µM*	1.16µM*
Nc1ccn([C@@H]2O[C@H](CNCc3cccc(OC4CCCC4)c3)[C@@H](O)[C@H]2O)c(=O)n1	nt	nt	nt	-1.8	-2.8%	6.4%
COC(=O)c1ccc(NC2=CC(=O)CC(C)(C)C2)cc1	20.0%	16.8%	-1.4%	?	23.1µM*	23.1µM*
SMILES	ELG1 repair inh	RORg inh	VP16 counter	IL1B secr inh	TDP1 cell CPT	TDP1 cell noCPT
Cc1cc(Br)ccc1OCCCCN1CCCCC1	-2.2%	-8.5%	-6.3%	-57.8*	?	?
Cc1noc(C)c1NC(=O)N(C)C[C@H]1OCc2cn(nn2)CCCC(=O)N([C@@H](C)CO)C[C@@H]1C	nt	nt	nt	3.9	2.6%	?
CC1(c2nnnn2Cc2ccccc2)CCC(=O)N1CCc1ccc(O)cc1 (stereo unspecified)	nt	nt	nt	-2.4	-6.6%	-16.0%
O=[N+]([O-])c1ccc(N/N=C/c2cn(Cc3ccc(F)cc3)c3ccccc23)nc1	-5.2%	?	6.31µM*	45.8	?	?
CCN1C(=O)[C@@H]2[C@@H](c3ccc(-c4cc(C(C)=O)cs4)cc3)N3CCC[C@@]3(C(=O)OC)[C@@H]2C1=O	nt	nt	nt	4.9	?	?
Cc1c(Cl)cccc1NC(=S)NCCc1ccccn1	-23.1%	2.51µM*	8.91µM*	nt	7.7%	-4.6%
CCN(CC)C(=O)N1CCC(NC(=O)c2ccc(C(C)(C)C)cc2)CC1	20.6µM*	?	-7.3%	0.0	?	23.1µM*
COc1cccc(-c2nc(S(=O)(=O)c3ccccc3)c(N3CCC(C)CC3)o2)c1	nt	nt	nt	nt	?	8.2µM*
O=C(OCn1ncc(Br)c(Br)c1=O)c1c(F)cccc1F	9.2µM*	3.55µM*	4.47µM*	nt	nt	nt
Cc1ccc(C)c(-c2csc(NC(=O)c3c(C)noc3C)n2)c1	-11.4%	nt	nt	62.3	?	?
COc1ccc(Cc2nc3ccc(C(=O)NCc4cc(C)no4)cc3o2)cc1	?	9.5%	23.6%	-11.1	-21.2%	-30.3%
CC(C)CCSc1nc2c(c(=O)n(C)c(=O)n2C)n1Cc1ccccc1Cl	nt	nt	nt	nt	6.4%	-17.5%
CCOc1ccc(S(=O)(=O)NCCC(=O)N2CC=C(c3ccccc3)CC2)cc1	?	nt	nt	-11.3	?	11.6µM*
CCOc1ccccc1NC(=O)c1c(NC(=O)c2ccncc2)sc2c1CCC(C(C)(C)C)C2 (stereo unspecified)	nt	nt	nt	nt	-22.8%	-17.3%
COc1ccc(-c2nc(S(=O)(=O)c3ccc(C)cc3)c(N3CCCC3)o2)cc1	-0.9%	-17.9%	6.5%	18.6	-19.1%	-24.6%
COc1ccc(N2CCN(C(=O)CSc3nc4c(c(=O)n(C)c(=O)n4C)n3C(C)C)CC2)cc1	20.6µM*	34.0%	2.0%	-20.8	18.4µM*	?
Cc1cc(NC(=O)c2ccc(Cl)cc2)n(CCC#N)n1	25.4%	27.0%	-4.2%	10.7	0.5%	-15.8%

From PubChem
